Laboratory results taken from the supplement of paper PMC13380429.

Test system: Vero E6 infected with SARS-CoV-2
Assay: inhibition of SARS-CoV-2 cytopathic effect; higher = more antiviral protection, active = above 15
Conditions: 48 h

Measured: inhibition of SARS-CoV-2 cytopathic effect

O=C1COc2nccc(-c3ccccc3F)c2CN1Cc1cc(C(F)(F)F)cc(C(F)(F)F)c1
inactive: 1 nM -0.76% | 8.33 nM -1.69% | 100 nM -0.49% | 833.33 nM -2.79% | 10000 nM -1.55%

CC(C)=CCC[C@](C)(O[C@@H]1O[C@H](CO)[C@@H](O)[C@H](O)[C@H]1O)[C@H]1CC[C@]2(C)[C@@H]1[C@H](O)C[C@@H]1[C@@]3(C)CC[C@H](O)C(C)(C)[C@@H]3CC[C@]12C [ginsenoside-C-K]
inactive: 1 nM 3.53% | 8.33 nM 3.09% | 100 nM 3.64% | 833.33 nM -0.21% | 10000 nM 2.52%

Nc1nccc(/C=C/c2ccccc2)n1
inactive: 1 nM 3.44% | 8.33 nM 3.79% | 100 nM 0.04% | 833.33 nM 0.59% | 10000 nM 2.05%

Cn1cnc(N)c2ncnc1-2 [3-methyladenine]
inactive: 1 nM -3.13% | 8.33 nM -1.71% | 100 nM -2.68% | 833.33 nM -0.52% | 10000 nM -1.76%

Cc1cccc(C)c1NC(=O)CC12CCCN1CCC2 [pilsicainide]
inactive: 1 nM 0.34% | 8.33 nM 2.77% | 100 nM 4.31% | 833.33 nM 6.65% | 10000 nM -1.57%

CNC(=C[N+](=O)[O-])NCCSCc1ccc(CN(C)C)o1 [ranitidine]
inactive: 1 nM 2.45% | 8.33 nM 2.26% | 100 nM 2.56% | 833.33 nM 0.8% | 10000 nM 1.08%

NC/C(=C/F)CCc1ccc(F)cc1 [mofegiline]
inactive: 1 nM 3.65% | 8.33 nM 2.09% | 100 nM 1.29% | 833.33 nM -1.58% | 10000 nM -3.87%

CNc1nc(-c2ccc3c(N)n[nH]c3c2)cc(N2C[C@@H](C(=O)NC3CCCCC3)CC[C@H]2C)n1
inactive: 1 nM 2.6% | 8.33 nM 3.93% | 100 nM 1.23% | 833.33 nM 0.1% | 10000 nM -5.35%

CC(C)(C)Sc1c(CC(C)(C)C(=O)O)n(Cc2ccc(Cl)cc2)c2ccc(OCc3ccc4ccccc4n3)cc12 [quiflapon]
inactive: 1 nM 1.81% | 8.33 nM 0.25% | 100 nM -1.43% | 833.33 nM 1.93% | 10000 nM 1.66%

CCCOc1ccc(S(=O)(=O)N2CCN(CCO)CC2)cc1-c1nc2c(CCC)cn(CC)c2c(=O)[nH]1 [mirodenafil]
inactive: 1 nM -1.57% | 8.33 nM 0.66% | 100 nM -2.49% | 833.33 nM -3.18% | 10000 nM -6.03%

CN(C)c1nc(N)c(C(=O)Nc2cccnc2)nc1Cl
inactive: 1 nM 1.28% | 8.33 nM 4.72% | 100 nM -0.62% | 833.33 nM 4.15% | 10000 nM 0.82%

O=C(CCc1ccncc1)NNC(=O)N1Cc2ccccc2Oc2ccc(Cl)cc21
inactive: 1 nM 1.3% | 8.33 nM 1.11% | 100 nM 1.69% | 833.33 nM -0.24% | 10000 nM 5.24%

CCc1cnn2c(NCc3ccc[n+]([O-])c3)cc(N3CCCC[C@H]3CCO)nc12 [dinaciclib]
inactive: 1 nM 1.49% | 8.33 nM -1.48% | 100 nM -3.71% | 833.33 nM -9.46% | 10000 nM -8.75%

O=C(Oc1cccc2cccnc12)c1ccccc1 [benzoxiquine]
inactive: 1 nM 1.28% | 8.33 nM 1.56% | 100 nM -0.45% | 833.33 nM -1.05% | 10000 nM -3.29%

O=c1[nH]c(CCl)nc2sc3c(c12)CCCC3
inactive: 1 nM -1.17% | 8.33 nM -1.84% | 100 nM -1.12% | 833.33 nM 0.17% | 10000 nM 12.3%

CN1CC[C@@H]2CN3CCc4cccc(c43)[C@@H]2C1
inactive: 1 nM -3.24% | 8.33 nM -0.59% | 100 nM 1.77% | 833.33 nM -0.07% | 10000 nM 1.24%

N=C(Nc1ccccc1)Nc1ccccc1 [diphenylguanidine]
inactive: 1 nM -3.55% | 8.33 nM -2.37% | 100 nM -2.77% | 833.33 nM -0.58% | 10000 nM 2.16%

CCCCOc1c(C(=O)c2c(F)cc(C)cc2F)c[nH]c2nncc1-2
inactive: 1 nM 0.56% | 8.33 nM -0.26% | 100 nM 0.08% | 833.33 nM -0.55% | 10000 nM -3.38%

O=C(O)[C@]1(Cc2cccc(Nc3nccs3)n2)CC[C@@H](Oc2cccc(Cl)c2F)CC1
inactive: 1 nM 0.11% | 8.33 nM -0.24% | 100 nM -0.82% | 833.33 nM -6.57% | 10000 nM -5.28%

O=C1[C@@H]2[C@H]3CC[C@H](C3)[C@@H]2C(=O)N1C[C@@H]1CCCC[C@H]1CN1CCN(c2nsc3ccccc23)CC1 [lurasidone]
inactive: 1 nM -0.28% | 8.33 nM 0.05% | 100 nM 1.73% | 833.33 nM 3.11% | 10000 nM -6.2%

O=C(Nc1cc(C(F)(F)F)cc(C(F)(F)F)c1)Nc1c(Br)cc(Br)cc1-c1nnn[nH]1
inactive: 1 nM 1.22% | 8.33 nM 1.04% | 100 nM -0.61% | 833.33 nM -2.22% | 10000 nM -3.2%

CN(C)C(=O)COC(=O)Cc1ccc(OC(=O)c2ccc(NC(=N)N)cc2)cc1 [camostat-mesilate]
inactive: 1 nM 3.69% | 8.33 nM -0.38% | 100 nM 1.74% | 833.33 nM 1.93% | 10000 nM -2.24%

CN(C)c1ccc2c(c1)Sc1cc(N(C)C)ccc1N2 [leucomethylene-blue]
inactive: 1 nM 2.22% | 8.33 nM 0.11% | 100 nM 0.26% | 833.33 nM 0.69% | 10000 nM -7.13%

COc1ccc(CNC(=O)c2cc(-c3cncc(C)c3)ncc2-c2nccs2)nc1OC
inactive: 1 nM 1.93% | 8.33 nM 4.06% | 100 nM 1.64% | 833.33 nM -9.94% | 10000 nM 3.12%

O=C(O)Cc1cccc(OCCCN(Cc2cccc(C(F)(F)F)c2Cl)CC(c2ccccc2)c2ccccc2)c1
inactive: 1 nM 0.26% | 8.33 nM 0.75% | 100 nM 2.25% | 833.33 nM 0.38% | 10000 nM 8.79%

CCCC[C@]1(CC)CS(=O)(=O)c2cc(CNC(CC(=O)O)CC(=O)O)c(OC)cc2[C@@H](c2ccccc2)N1
inactive: 1 nM 3.94% | 8.33 nM 3.04% | 100 nM 5.12% | 833.33 nM 1.44% | 10000 nM 1.53%

COc1ccc(-n2[nH]c3c4c(ncc3c2=O)CCCCC4)cc1
inactive: 1 nM 0.69% | 8.33 nM 0.11% | 100 nM -0.83% | 833.33 nM 1.15% | 10000 nM -1.86%

Cc1cc(-c2cc(OC(=O)c3ccccc3)ccc2Cl)cc2nnc(Nc3ccc(OCCN4CCCC4)cc3)nc12
inactive: 1 nM -2.62% | 8.33 nM 2.55% | 100 nM 2.44% | 833.33 nM 1.14% | 10000 nM 2.17%

Oc1ccc2c3c1O[C@H]1c4[nH]c5c(c4C[C@@]4(O)[C@@H](C2)N(CC2CC2)CC[C@]314)C[C@@]1(O)[C@H]2Cc3ccc(O)c4c3[C@@]1(CCN2CC1CC1)[C@H]5O4 [nor-binaltorphimine]
inactive: 1 nM 1.48% | 8.33 nM 0.42% | 100 nM 2.76% | 833.33 nM 1.16% | 10000 nM -1.05%

Cn1cnnc1Sc1c([N+](=O)[O-])ncn1C
inactive: 1 nM 3.11% | 8.33 nM 1.9% | 100 nM 2.13% | 833.33 nM 5% | 10000 nM 2.84%

C=C[C@@]1(C)CC(=O)[C@]2(O)[C@@]3(C)[C@@H](O)CCC(C)(C)[C@@H]3[C@H](O)[C@H](OC(C)=O)[C@@]2(C)O1 [colforsin]
inactive: 1 nM 2% | 8.33 nM 2.29% | 100 nM 2.56% | 833.33 nM -1.53% | 10000 nM 0.905%

C=C(C)[C@@H]1CC[C@]2(C(=O)O)CC[C@]3(C)[C@H](CC[C@@H]4[C@@]5(C)CC[C@H](O)C(C)(C)[C@@H]5CC[C@]43C)[C@@H]12 [betulinic-acid]
inactive: 1 nM -1.47% | 8.33 nM -3.53% | 100 nM -2.01% | 833.33 nM 0.38% | 10000 nM 0.04%

OC[C@H]1O[C@@H](O[C@@H]2[C@@H](CO)OC(O)(CO)[C@H]2O)[C@H](O)[C@@H](O)[C@H]1O (mixture of isomers) [lactulose]
inactive: 1 nM 1.11% | 8.33 nM 0.23% | 100 nM -0.45% | 833.33 nM -1.79% | 10000 nM 1.61%

CN1[C@@H]2CC[C@H]1C[C@@H](OC(=O)c1c[nH]c3ccccc13)C2 [tropisetron]
inactive: 1 nM -1.26% | 8.33 nM -1.1% | 100 nM 1.21% | 833.33 nM 1.27% | 10000 nM -1.17%

CNCCC(Oc1ccccc1OC)c1ccccc1 (stereo not given) [nisoxetine]
inactive: 1 nM -1.97% | 8.33 nM 0.21% | 100 nM 4.4% | 833.33 nM 7.73% | 10000 nM -0.07%

Clc1ccc2c(c1)CCc1cccnc1C2=C1CCNCC1 [desloratadine]
inactive: 1 nM 5.47% | 8.33 nM 2% | 100 nM 3.51% | 833.33 nM -0.44% | 10000 nM -5.42%

O=C(NC1CCNCC1)c1n[nH]cc1NC(=O)c1c(Cl)cccc1Cl
inactive: 1 nM -0.55% | 8.33 nM -2.6% | 100 nM -1.5% | 833.33 nM -1.53% | 10000 nM 2.5%

NC(=O)c1nc(F)cnc1O [Favipiravir]
inactive: 1 nM -0.26% | 8.33 nM 1.4% | 100 nM -0.55% | 833.33 nM 1.38% | 10000 nM -0.22%

Cc1nnsc1C(=O)Nc1ccc(-n2nc(C(F)(F)F)cc2C(F)(F)F)cc1
inactive: 1 nM -4.22% | 8.33 nM 2.91% | 100 nM 0.56% | 833.33 nM -0.23% | 10000 nM -10.5%
